Bioassay records deposited in PubChem BioAssay by several laboratories.
Most compounds without a hit are left out; they make up all but 4.6% or so of the library.
GRIN3A LBD mod – binders of NR3A ligand-binding domain, primary screen, biophysical, differential scanning fluorimetry, uHTS; NR3A LBD differential scanning fluorimetry, Tm shift; 0% = protein alone, 100% = glycine-bound protein; Tm shift relative to glycine control, % at 25 µM; hit rate 2.5% among 340,000; Glutamate receptor ionotropic, NMDA 3A (GRIN3A) ligand-binding domain; AID 1259313, 2017;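 active means melting temperature shift of at least 10% of the positive control shift, at one fixed dose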
ADAM10 inh – human ADAM10 inhibitors, primary screen, biochemical, QFRET, HTS; AID 720582, 2013; Disintegrin and metalloproteinase domain-containing protein 10 (Homo sapiens), O14672; recombinant ADAM10, EDANS/DABCYL FRET peptide cleavage, 3 h; inhibition, % at 7 µM; hit rate 0.62% among 370,000;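 active means inhibition above a per-campaign cutoff equal to the mean of compounds falling between control-based bounds plus 3 SD, cut at about 20% in these data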;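 further: 0% = DMSO wells while the 100% control is not disclosed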
Target sequence (O14672 214-748 limits assumed): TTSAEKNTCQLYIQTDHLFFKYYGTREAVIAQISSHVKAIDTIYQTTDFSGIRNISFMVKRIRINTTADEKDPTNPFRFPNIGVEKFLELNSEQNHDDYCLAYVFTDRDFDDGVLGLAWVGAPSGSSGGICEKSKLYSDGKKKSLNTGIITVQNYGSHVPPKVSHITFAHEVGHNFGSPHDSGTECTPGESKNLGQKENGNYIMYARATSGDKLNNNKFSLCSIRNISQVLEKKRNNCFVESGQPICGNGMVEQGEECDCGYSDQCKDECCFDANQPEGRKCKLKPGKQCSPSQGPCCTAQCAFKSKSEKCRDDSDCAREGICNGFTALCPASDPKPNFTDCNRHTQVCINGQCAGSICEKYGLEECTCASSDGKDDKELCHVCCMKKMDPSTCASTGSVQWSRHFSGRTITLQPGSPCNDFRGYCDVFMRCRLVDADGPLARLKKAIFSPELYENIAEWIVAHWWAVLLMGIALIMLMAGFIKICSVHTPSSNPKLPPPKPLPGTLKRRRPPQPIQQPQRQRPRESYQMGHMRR
ADAM17 inh – ADAM17 inhibitors, primary screen, biochemical, QFRET; inhibition, % at 6.95 µM; Disintegrin and metalloproteinase domain-containing protein 17 (Homo sapiens), P78536; recombinant ADAM17, EDANS/DABCYL FRET peptide cleavage; hit rate 0.83% among 370,000;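 active means inhibition above the mean of compounds lying between control limits plus 3 SD, set per campaign, cut at about 8.5% in these data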;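 further: 0% = DMSO-only wells as the low control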
KLK7 zymogen act – proKLK7 zymogen activators, primary screen, biochemical, fluorescence intensity | Kallikrein-7 (Homo sapiens), P49862 | purified proKLK7, EDANS-DABCYL substrate fluorescence; 100% is mature enzyme control, 0% vehicle | activation, % at 7 µM | hit rate 0.9% among 370,000 | AID 652039, 2013;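 active means activation above the mean of all tested compounds plus 3 SD, computed per campaign excluding outliers beyond control limits, cut at about 13% in these data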
FAS-TE inh – FAS thioesterase domain inhibitors, primary screen, biochemical, fluorescence intensity, uHTS | Fatty acid synthase (Homo sapiens), P49327 | recombinant FAS-TE, OMFH fluorogenic substrate, fluorescence endpoint | inhibition, % at 15 µM | hit rate 0.67% among 360,000 | AID 602261, 2012;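 active means compounds whose normalised, plate-corrected inhibition of enzyme fluorescence in the single-dose primary screen is 50% or more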;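 further: 0% = DMSO with enzyme and 100% = substrate without enzyme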
* hit, by the source's call; i = inactive; . = no result given.

SMILES	GRIN3A LBD mod	ADAM10 inh	ADAM17 inh	KLK7 zymogen act	FAS-TE inh
O=C(COc1ccc2ccccc2c1Br)NNC(=O)Nc1ccccc1	10.4*	4.2	1.4	1.0	0.5
COc1ccc(NC(=O)CSc2nc3ccc(OC)cc3[nH]2)cc1	-5.7	7.7	0.5	0.7	-3.9
COc1ccc(/C=N/NC(=O)c2ccc(O)cc2O)cc1CSc1ccccn1	20.5*	-33.0	-9.1	0.8	-1.6
CCOc1ccc(NC(=O)Nc2nc(SCC)ns2)cc1	37.4*	3.0	0.5	0.6	1.8
COc1ccccc1OCCCOc1c(C)cc(C)cc1Br	16.4*	1.1	-1.0	0.2	17.9
Cn1c(CC(=O)NCCO)c(Sc2ccccc2)c2ccccc21	-0.1	-10.8	-2.6	0.2	-3.0
CC(=O)c1ccc(NC(=S)Nc2ccc3cn[nH]c3c2)cc1	10.2*	-24.6	-7.7	-0.6	-12.3
O=S(=O)(N/N=C\c1cn(-c2ccccc2)nc1-c1ccccc1)c1ccccc1	19.6*	11.7	2.9	0.6	23.9
CC(=O)c1cc(-c2ccc(Cl)c(C(F)(F)F)c2)c(=O)n2c1CCC2	.	-47.8	-13.4	0.7	.
Cc1[nH][nH]c(=O)c1C(c1cc([N+](=O)[O-])ccc1O)c1c(C)[nH][nH]c1=O	10.2*	1.6	1.3	-0.1	-8.7
COC(=O)C[C@H]1CC[C@H]2[C@H](COc3ccc(NC(=O)C4CCOCC4)cc3C(=O)N2C)O1	.	-13.5	-3.4	-0.3	.
Cc1ccc(NC(=O)Nc2cccc(Cl)c2)c(C(=O)O)c1	12.2*	-207.6	-61.1	-1.6	-1.8
O=C(CNS(=O)(=O)c1cccc(Cl)c1)Nc1ccc(-c2nc3ccccc3s2)cc1	23.2*	i	-149.6	-41.6	-9.9
N=C(N)c1ccc(N=Nc2c(O)ccc3c2[nH]c2ccccc23)cc1	29.1*	-10.8	-2.3	-1.2	-36.6
NS(=O)(=O)c1ccc(CCNC(=O)COC(=O)c2cc([N+](=O)[O-])ccc2N2CCOCC2)cc1	-1.2	-1.4	-1.5	-0.5	14.4
O=C(Nc1cccc(F)c1)Nc1ccc2c(c1)C(=O)OC2	13.7*	3.7	-2.0	0.0	5.0
COc1ccc(N(C(=O)c2ccco2)C(C(=O)NC2CCCC2)c2ccc(N(C)C)cc2)cc1 (stereo unspecified)	10.3*	-4.6	-4.1	-0.2	33.9
C[C@@H]1C=CCCO[C@]12C(=O)N(Cc1ccccc1C(F)(F)F)c1ccccc12	.	-13.7	-4.2	0.3	.
Cc1ccc(-c2cc(C(=O)Nc3cccnc3)[nH]n2)c(O)c1C	28.2*	6.5	0.1	0.0	-7.9
COC(=O)[C@]12C[C@H](CC(=O)NCCc3ccccc3OC)C(=O)N(Cc3ccco3)C1=C[C@H](C(C)(C)C)O[C@@H]2C	.	6.2	0.8	-0.1	.
COC(=O)C1=C(C)N(Cc2ccccc2C(F)(F)F)C(=NCc2ccc(OC)cc2)NC1CCc1ccccc1 (stereo unspecified)	.	-3.9	-0.1	0.2	.
COc1cccc2c(NCc3ccccc3)nc(-n3c(N)nc4ccccc43)nc12	.	-9.0	-3.7	.	.
COc1ccccc1NC(=O)C(C)OC(=O)CCC1CCCCC1 (stereo unspecified)	10.6*	-2.8	2.4	-0.2	23.6
COc1ccc(C2C(C(=O)Nc3ccc(F)cc3)CCC(=O)N2c2ccc(OC)cc2)cc1 (stereo unspecified)	.	-0.4	-0.1	0.1	.
NC(=O)c1ccccc1NC(=O)CCCCCn1nnc2ccccc2c1=O	11.8*	-2.0	-5.2	-0.2	-5.4
c1ccc(-c2nnc3n2N=C(c2ccc4ccccc4c2)CS3)nc1	.	-13.4	-5.2	0.0	.
Cc1ccccc1COc1ccc(/C=N/NC(=O)c2nnn(-c3nonc3N)c2CN2CCC(C)CC2)cc1	87.3*	9.5	-1.0	-2.0	15.6
S=C(c1ccccc1)N1CCCc2ccccc21	11.1*	-6.2	-1.5	-0.1	4.7
O=C(CNS(=O)(=O)c1ccccc1)N1CCN(c2ccccn2)CC1	.	-3.6	-1.4	-0.1	.
